Whole data set: some 4,100 sequences, median “relative CpG methylation activity (normalised to average over all NNNCGNNN flanks)” near 0.94, cut for the highest 2% near 1.9. What follows is part of a selection rich in the highest values, with near analogues and random picks from the rest.
The sequences below were run against DNMT3B catalytic domain (mouse) (UniProt O88509) (assay: relative CpG methylation activity (normalised to average over all NNNCGNNN flanks) (relative (1 = mean)); higher = more methylation of the central CpG). Conditions: system: in vitro, murine catalytic domain; CpG state: hemimethylated substrate pool; residues: 558-859.
DNMT3B catalytic domain (mouse), sequence (O88509 558-859): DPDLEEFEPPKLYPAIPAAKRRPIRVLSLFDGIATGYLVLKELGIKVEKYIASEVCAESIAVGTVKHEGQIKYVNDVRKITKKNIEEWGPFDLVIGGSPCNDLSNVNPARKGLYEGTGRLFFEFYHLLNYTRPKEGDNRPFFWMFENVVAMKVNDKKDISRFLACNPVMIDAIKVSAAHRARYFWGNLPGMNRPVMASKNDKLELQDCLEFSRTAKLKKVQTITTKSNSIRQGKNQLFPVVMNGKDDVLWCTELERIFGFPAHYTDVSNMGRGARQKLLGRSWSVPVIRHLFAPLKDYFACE
Procedure: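 Deep enzymology: a pool of dsDNA substrates with a central CpG flanked by 10 random nucleotides on each side was methylated by the murine DNMT3A or DNMT3B catalytic domain (0.8 mM SAM, 37 °C, 60 min). Methylation was then read out by hairpin ligation, bisulfite conversion and NGS. Values are the average methylation of each NNNCGNNN context (±3 flanks; the outer flanks are random and averaged over), normalised to the overall mean, so 1 = average activity.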

Compared with TTACGAAC, CTACGAAT is lower in “relative CpG methylation activity” value: 1.96 for the first, 1.56 for the second.

Compared with CCTCGGTT, AATCGTTC is lower in “relative CpG methylation activity” value: 1.13 for the first, 0.607 for the second.

First: AGCCGAGC
Second: TTCCGGCT
The “relative CpG methylation activity” value of the first is lower: 1.24 for the first, 1.61 for the second.

Compared with GTTCGTGA, ATCCGGCG is higher in “relative CpG methylation activity” value: 0.411 for the first, 1.82 for the second.

Compared with TTCCGGCG, TTCCGGCC is lower in “relative CpG methylation activity” value: 2.04 for the first, 1.67 for the second.

Compared with TTCCGGTC, CTCCGGTC is lower in “relative CpG methylation activity” value: 2.04 for the first, 1.8 for the second.

First: ATCCGGTT
Second: TTCCGGTT
The “relative CpG methylation activity” value of the first is lower: 1.46 for the first, 2.2 for the second.

Compared with TTCCGGTA, CTCCGGTT is higher in “relative CpG methylation activity” value: 1.33 for the first, 1.72 for the second.

Compared with ATTCGTTC, AAGCGCCG is lower in “relative CpG methylation activity” value: 0.876 for the first, 0.713 for the second.

Going from TAGCGGGG to CATCGGCT, the “relative CpG methylation activity” value rises from 0.665 to 1.78.

Going from GTTCGGTC to GACCGTTT, the “relative CpG methylation activity” value falls from 1.15 to 0.177.

Going from CTTCGAGG to CTTCGAAC, the “relative CpG methylation activity” value rises from 1.65 to 1.98.

Going from ATTCGAAC to CTTCGAGA, the “relative CpG methylation activity” value rises from 1.69 to 1.95.

Compared with ATTCGAGA, CTTCGAAA is lower in “relative CpG methylation activity” value: 1.83 for the first, 1.57 for the second.

Going from TACCGTGT to ACCCGGAT, the “relative CpG methylation activity” value rises from 0.198 to 0.954.

Compared with TATCGGAA, CCTCGGAC is higher in “relative CpG methylation activity” value: 0.708 for the first, 1.14 for the second.

Going from CCCCGGCA to ACCCGGCT, the “relative CpG methylation activity” value falls from 1.72 to 1.67.

Compared with CCCCGGCG, TCCCGGCA is lower in “relative CpG methylation activity” value: 1.95 for the first, 1.62 for the second.

Compared with TCCCGGCT, CCCCGGCC is lower in “relative CpG methylation activity” value: 1.95 for the first, 1.77 for the second.

First: GCCCGGCT
Second: CCCCGGCT
The “relative CpG methylation activity” value of the first is lower: 1.4 for the first, 2.05 for the second.

Compared with TCCCGGCG, AAGCGTGC is lower in “relative CpG methylation activity” value: 1.87 for the first, 0.448 for the second.

Going from ATCCGTCC to AGTCGTCG, the “relative CpG methylation activity” value falls from 1.35 to 0.57.

Compared with ACGCGTTC, ACCCGCGA is lower in “relative CpG methylation activity” value: 0.658 for the first, 0.371 for the second.

Going from GCACGCTG to ATACGATC, the “relative CpG methylation activity” value rises from 0.98 to 2.12.

Compared with CAACGATG, ACACGATA is higher in “relative CpG methylation activity” value: 1.43 for the first, 1.75 for the second.

Compared with ATACGATG, CAACGATA is higher in “relative CpG methylation activity” value: 1.63 for the first, 1.77 for the second.

Going from ATACGATT to CTACGATC, the “relative CpG methylation activity” value rises from 1.74 to 1.92.

Going from ATACGATA to CAACGATC, the “relative CpG methylation activity” value falls from 2.03 to 1.94.

Going from GTACGATA to CTACGACC, the “relative CpG methylation activity” value rises from 1.73 to 1.82.

First: CCACGATC
Second: GTTCGCAA
The “relative CpG methylation activity” value of the first is higher: 1.74 for the first, 0.436 for the second.

Compared with TCTCGGTT, ACTCGGCG is higher in “relative CpG methylation activity” value: 0.917 for the first, 1.6 for the second.

Going from TGGCGTGT to CAGCGACA, the “relative CpG methylation activity” value rises from 0.0208 to 0.777.

Compared with CTGCGTCA, CCTCGCCA is higher in “relative CpG methylation activity” value: 0.944 for the first, 1.05 for the second.

Compared with GGCCGGGT, GGCCGAGC is higher in “relative CpG methylation activity” value: 0.602 for the first, 1.53 for the second.

Compared with TGACGCCT, GTACGCTC is higher in “relative CpG methylation activity” value: 1.11 for the first, 1.53 for the second.

First: CCACGATA
Second: CTACGCTA
The “relative CpG methylation activity” value of the first is higher: 1.7 for the first, 1.47 for the second.

Going from CTACGCTC to CTACGATA, the “relative CpG methylation activity” value rises from 1.91 to 1.97.

First: CTACGATG
Second: TAGCGCCT
The “relative CpG methylation activity” value of the first is higher: 1.83 for the first, 0.72 for the second.

First: CGACGTAA
Second: GGTCGATT
The “relative CpG methylation activity” value of the first is lower: 0.604 for the first, 1.49 for the second.

First: CCTCGGCC
Second: TATCGGCA
The “relative CpG methylation activity” value of the first is lower: 1.66 for the first, 1.95 for the second.

Going from AGTCGGCC to TATCGGCG, the “relative CpG methylation activity” value rises from 1.69 to 1.79.

Going from TCTCGGCT to AGTCGGCA, the “relative CpG methylation activity” value rises from 1.8 to 2.11.

Going from TATCGGCC to TCTCGGCC, the “relative CpG methylation activity” value falls from 2.01 to 1.96.

Compared with AGTCGGCT, CATCGGCA is higher in “relative CpG methylation activity” value: 1.79 for the first, 1.83 for the second.

First: AATCGGCA
Second: AATCGGCC
The “relative CpG methylation activity” value of the first is lower: 1.74 for the first, 1.88 for the second.

First: ATTCGAGG
Second: AGTCGGGT
The “relative CpG methylation activity” value of the first is higher: 1.29 for the first, 1.16 for the second.

Compared with GTACGCCT, TTCCGATG is lower in “relative CpG methylation activity” value: 1.73 for the first, 1.47 for the second.

Going from GGCCGCGC to AGACGGTA, the “relative CpG methylation activity” value rises from 0.361 to 1.16.

Compared with GCTCGATG, CTACGGCC is higher in “relative CpG methylation activity” value: 1 for the first, 1.96 for the second.

Compared with GTACGGAG, ATTCGGCG is higher in “relative CpG methylation activity” value: 1.39 for the first, 1.77 for the second.

First: TTACGGTT
Second: CTACGGAC
The “relative CpG methylation activity” value of the first is higher: 1.85 for the first, 1.64 for the second.

Going from ATTCGGCC to ATTCGGCT, the “relative CpG methylation activity” value falls from 2.04 to 1.69.

Compared with GTACGGCG, GTACGGTG is lower in “relative CpG methylation activity” value: 2.05 for the first, 1.48 for the second.

Going from TTACGGCT to CTGCGGCC, the “relative CpG methylation activity” value falls from 1.98 to 1.22.

Going from TCACGGCT to ATGCGGAC, the “relative CpG methylation activity” value falls from 1.83 to 0.76.

Compared with TTGCGAAG, ATCCGCCG is lower in “relative CpG methylation activity” value: 0.966 for the first, 0.929 for the second.

Compared with CACCGGGT, CAGCGCTG is lower in “relative CpG methylation activity” value: 1.06 for the first, 0.635 for the second.

Going from GTGCGCGT to TGTCGCCC, the “relative CpG methylation activity” value rises from 0.649 to 0.734.

Compared with TGACGAGT, AGTCGTGG is lower in “relative CpG methylation activity” value: 1.21 for the first, 0.341 for the second.

Compared with CGTCGTGT, TTGCGGCT is higher in “relative CpG methylation activity” value: 0.248 for the first, 1.95 for the second.

Compared with ATGCGGCT, ATACGGAA is lower in “relative CpG methylation activity” value: 1.55 for the first, 1.32 for the second.

Compared with TTGCGGCC, ATACGGCG is higher in “relative CpG methylation activity” value: 1.43 for the first, 2.11 for the second.

First: ATACGGTA
Second: ATACGGCA
The “relative CpG methylation activity” value of the first is lower: 1.64 for the first, 2.11 for the second.

Going from ATACGGTG to CTACGGAA, the “relative CpG methylation activity” value falls from 1.75 to 1.68.

Going from CTACGGCA to CCACGGCA, the “relative CpG methylation activity” value falls from 2.23 to 1.74.

Going from ATACGGAG to AAACGAAA, the “relative CpG methylation activity” value rises from 1.21 to 1.58.

Going from CATCGTCC to GTGCGTCA, the “relative CpG methylation activity” value falls from 0.944 to 0.799.

Compared with TCCCGGGG, CATCGCGG is lower in “relative CpG methylation activity” value: 1.21 for the first, 0.514 for the second.

First: GAACGGCG
Second: AGGCGTGC
The “relative CpG methylation activity” value of the first is higher: 1.53 for the first, 0.175 for the second.

First: ACCCGGTT
Second: GCTCGGGA
The “relative CpG methylation activity” value of the first is higher: 1.29 for the first, 1.17 for the second.

Compared with CCACGGCT, CTACGGCG is higher in “relative CpG methylation activity” value: 1.89 for the first, 2.04 for the second.

Compared with TTACGGCC, CTACGGAG is lower in “relative CpG methylation activity” value: 1.97 for the first, 1.52 for the second.

Compared with TCACGGCC, CCACGGCG is higher in “relative CpG methylation activity” value: 1.74 for the first, 1.86 for the second.

Compared with GTACGGCA, GCACGGCA is lower in “relative CpG methylation activity” value: 1.9 for the first, 1.79 for the second.

Going from GTACGGCT to CTACGGCT, the “relative CpG methylation activity” value rises from 1.56 to 2.28.

Compared with TTACGGAC, CTACGGTT is lower in “relative CpG methylation activity” value: 1.85 for the first, 1.76 for the second.

Going from CCTCGATT to TGACGGCA, the “relative CpG methylation activity” value rises from 1.35 to 1.53.

Compared with CACCGTAT, CTACGCCA is higher in “relative CpG methylation activity” value: 0.274 for the first, 1.78 for the second.

First: TCCCGTTA
Second: TAGCGGTC
The “relative CpG methylation activity” value of the first is lower: 0.532 for the first, 1.12 for the second.

Compared with GCACGCTA, AGTCGATC is higher in “relative CpG methylation activity” value: 0.861 for the first, 1.7 for the second.

First: AGTCGGAT
Second: AGGCGTCT
The “relative CpG methylation activity” value of the first is higher: 0.542 for the first, 0.521 for the second.

Going from GTTCGGAC to ATACGGAC, the “relative CpG methylation activity” value rises from 1.37 to 1.59.

First: TCACGGCG
Second: GTACGGAC
The “relative CpG methylation activity” value of the first is higher: 1.89 for the first, 1.51 for the second.

First: ATACGGCC
Second: TTACGGCG
The “relative CpG methylation activity” value of the first is lower: 2.01 for the first, 2.25 for the second.

Compared with GTACGGCC, ATACGGCT is lower in “relative CpG methylation activity” value: 1.9 for the first, 1.89 for the second.

Going from TTACGGCA to TTACGGAA, the “relative CpG methylation activity” value falls from 2.04 to 1.64.

Going from TTACGGTG to GTACGGTC, the “relative CpG methylation activity” value rises from 1.52 to 1.87.

With TCACGGCA the “relative CpG methylation activity” value was 1.82.
